Sampled rows, rich in hits. Any-hit rate of the full collection: about 1.6%.
KCNQ2 inh = inhibitors of rat KCNQ2 potassium channel. CHO-K1 KCNQ2, FluxOR thallium flux, 20 min; hits give low values. B-score at 10 µM. 310,000 tested, 1.1% active;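 active = fluorescence ratio B-score at most minus 3 library SDs, with starting brightness B-score within 2 library SDs, cut at about -5.5 in these data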
KCNQ2 enhance = KCNQ2 (rat) channel potentiation; 310,000 tested, 0.54% active; AID 2239; B-score at 10 µM; O88943; CHO-K1 KCNQ2, FluxOR thallium flux fluorescence; hits give high values;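 active = fluorescence ratio B-score at least 3 SD of library B-scores, with initial fluorescence B-score within 3 of them, cut at about 5.3 in these data; same plate scores as AID 2156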;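 also: B-score of peak minus minimum over baseline fluorescence ratio after K+ and Tl+ stimulus; positive B-score means potentiation of KCNQ2 with more thallium influx and brighter signal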
KCNQ2 block conf = confirmation of rat KCNQ2 potassium channel inhibitors; shares compounds with KCNQ2 inh; activity change, negative = inhibition, % at 10 µM; KCNQ2-expressing cells, thallium flux, inhibition; hits give low values; 1,000 tested, 57% active
KCNQ1 spec = selectivity of KCNQ2 inhibitors against human KCNQ1; shares compounds with KCNQ2 inh; KCNQ1-expressing cells, FluxOR thallium flux fluorescence; hits give low values; activity change, negative = inhibition, % at 10 µM; 1,000 tested, 15% active; AID 493026;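 active = activity change at least 3 SD of negative controls below their mean in both duplicate wells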;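 also: CHO cells stably transfected with KCNQ1 and depolarized by potassium stimulus; peak minus minimum fluorescence over baseline after thallium addition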
CHO parental ctr = counter-screen for KCNQ2 inhibitors: effect in parental CHO cells; activity change, % at 10 µM; 1,000 tested, 14% active; shares compounds with KCNQ2 inh; thallium flux counter-screen; hits give low values
KCNQ2 patch conf = blocks rat KCNQ2 current in automated patch clamp | shares compounds with KCNQ2 inh | KCNQ2-expressing cells | calls only at 10 µM | 550 tested, 49% active | AID 588531
Numbers stand for hits; n = inactive; x = no result shown; + = active, no number. Unless noted, no rule for the calls is given here.

SMILES	KCNQ2 inh	KCNQ2 enhance	KCNQ2 block conf	KCNQ1 spec	CHO parental ctr	others
COc1ccc(/C=C(/C(=O)c2cccs2)N2C=CC=CC2=C(C#N)C#N)cc1	-7.9	n	-42%	n	n	KCNQ2 patch conf=n
c1ccc(-c2ncc(CN3CCN(c4ccccn4)CC3)[nH]2)cc1	n	n	x	x	x
COc1ccc(CN2CCN(Cc3csc(C(C)=O)c3)CC2CCO)c(C)c1C (centres undefined)	n	x	x	x	x
O=C(NC(=S)NNC(=O)c1ccccc1O)c1ccccc1	n	x	x	x	x
C=C(C)c1cccc(C(C)(C)NC(=O)Nc2cc(C)ccc2OC)c1	n	n	x	x	x
CCN1CCN(C(=O)c2ccc3c(=O)n(CCc4ccccc4)c(=O)[nH]c3c2)CC1	n	x	x	x	x
Cc1cc(C(=O)CSc2ccc(Cl)cc2)cc(C)c1OC(=S)N(C)C	-8.7	n	n	n	n
CC1=C(C(=O)OCCNC(=O)c2ccccc2O)C(c2ccccc2[N+](=O)[O-])C(C(=O)OCC2CCCO2)=C(C)N1 (centres undefined)	n	n	x	x	x
Cc1cc(-c2nnc(-c3ccccc3)c(-c3ccccc3)n2)c(C)o1	-9.9	n	n	n	n
O=C(NCc1ccc(F)cc1)c1c2c(nc3ccccc13)CCN(Cc1ccccc1)C2	n	x	x	x	x
C=CCn1c(=O)c(C(=O)Nc2ccccc2O)c(O)c2ccccc21	n	x	x	x	x
S=C(NCc1ccco1)NC1CCCc2ccccc21 (centres undefined)	n	x	x	x	x
Cc1ccc(S(=O)(=O)N(C)c2ccccc2C(=O)Nc2ccc(F)cc2F)cc1	-8.6	n	n	n	n
OCC1(CCc2ccccc2)CCCN(CCCc2ccccc2)C1 (centres undefined)	-6.6	n	-36%	-34%	-26%	KCNQ2 patch conf=n
O=C1NC(=O)C(c2cccs2)(c2cccs2)N1	n	x	x	x	x
O=C(OCc1ccc(C(=O)c2ccccc2)cc1)c1cccc(-c2nnc(-c3ccccc3)o2)c1	n	x	x	x	x
O=C(CN1CCN(S(=O)(=O)c2ccc(F)cc2)CC1)Nc1ccc(Cl)cn1	n	n	x	x	x
CCOC(=O)N1CCC(n2c(SCC(=O)N3CCC(C)CC3)nc3ccccc3c2=O)CC1	-7.8	n	n	n	n
O=C(OCC1OC(n2ncc(=O)[nH]c2=O)C(OC(=O)c2ccccc2)C1OC(=O)c1ccccc1)c1ccccc1 (centres undefined)	-11.1	n	-22.5%	n	n	KCNQ2 patch conf=n
CC(C(=O)Nc1cccnc1)n1cc([N+](=O)[O-])cn1 (centres undefined)	n	n	x	x	x
CCOC(=O)c1sc(NC(=O)c2cc(-c3ccccc3C)nc3ccccc23)c(C#N)c1C	-9	n	-40%	-36%	-26%	KCNQ2 patch conf=n
Cc1ccc(C)c(S(=O)(=O)N2CCN(C(=O)CSc3ccccc3)CC2)c1	n	n	x	x	x
CCN(C(=O)c1ccc2c(=O)n3c(nc2c1)CCCCC3)c1cc(OC)ccc1OC	n	n	x	x	x
CC(C)(C)NC(=O)c1cnn(-c2ccccc2)c1NC(=O)c1ccccc1	n	x	x	x	x
CC(C)(C)OC(=O)N1CCCC1C(=O)NCCc1ccccc1 (centres undefined)	n	n	x	x	x
SMILES	KCNQ2 inh	KCNQ2 enhance	KCNQ2 block conf	KCNQ1 spec	CHO parental ctr	others
Cc1nn(-c2ccccc2)c2c1C(c1ccc([N+](=O)[O-])cc1)N1C(=N2)C(=O)Nc2ccccc21 (centres undefined)	n	n	x	x	x
CC(C)N(C(=O)CN1CCC(c2nc3ccccc3[nH]2)CC1)C(C)C	n	x	x	x	x
Cc1cccc(NC(=O)Cn2cnc(S(=O)(=O)N3CCCC3)c2)c1C	n	n	x	x	x
COc1ccc(CC(=O)N(C)Cc2ccc(Cl)cc2)cc1S(=O)(=O)N1CCOCC1	n	x	x	x	x
CCOC(=O)N1CCN(CCC(=O)c2ccc(Br)cc2)CC1	-7.1	n	n	n	n
CC(C)CNC(=O)COC(=O)C1c2ccccc2Oc2ccccc21	n	n	x	x	x
CC12CC(NC(=O)N1c1cccc(C(=O)N3CCN(c4ccccc4)CC3)c1)c1ccccc1O2 (centres undefined)	-7.3	n	n	n	n
CCc1ccc(-c2cc(C(=O)NCc3ccccn3)c3ccccc3n2)cc1	n	x	x	x	x
Cc1nn(C(C)C(=O)NCc2ccccc2Cl)c(=O)c2c1sc1ccccc12 (centres undefined)	-7.8	n	-32%	n	n	KCNQ2 patch conf=+
CCCOc1ccc(-c2c(C(=O)N/N=C/c3cccnc3)nnn2-c2nonc2N)cc1	n	n	x	x	x
C[C@@H]1CC=C[C@H]2[C@H]1C(=O)N(Cc1ccccc1)[C@H]2c1ccc2ccccc2c1	n	x	x	x	x
O=C(Nc1nc2c(F)cc(F)cc2s1)C1CC1	n	x	x	x	x

High-throughput results from PubChem BioAssay.
